Reference: US20220289795, “EFFICIENT METHOD FOR PREPARING PPR PROTEIN AND USE OF THE SAME” (EditForce, Inc., published 2022)

Target: T1, v3.1_PPR13 (Artificial Sequence)
T1 chain: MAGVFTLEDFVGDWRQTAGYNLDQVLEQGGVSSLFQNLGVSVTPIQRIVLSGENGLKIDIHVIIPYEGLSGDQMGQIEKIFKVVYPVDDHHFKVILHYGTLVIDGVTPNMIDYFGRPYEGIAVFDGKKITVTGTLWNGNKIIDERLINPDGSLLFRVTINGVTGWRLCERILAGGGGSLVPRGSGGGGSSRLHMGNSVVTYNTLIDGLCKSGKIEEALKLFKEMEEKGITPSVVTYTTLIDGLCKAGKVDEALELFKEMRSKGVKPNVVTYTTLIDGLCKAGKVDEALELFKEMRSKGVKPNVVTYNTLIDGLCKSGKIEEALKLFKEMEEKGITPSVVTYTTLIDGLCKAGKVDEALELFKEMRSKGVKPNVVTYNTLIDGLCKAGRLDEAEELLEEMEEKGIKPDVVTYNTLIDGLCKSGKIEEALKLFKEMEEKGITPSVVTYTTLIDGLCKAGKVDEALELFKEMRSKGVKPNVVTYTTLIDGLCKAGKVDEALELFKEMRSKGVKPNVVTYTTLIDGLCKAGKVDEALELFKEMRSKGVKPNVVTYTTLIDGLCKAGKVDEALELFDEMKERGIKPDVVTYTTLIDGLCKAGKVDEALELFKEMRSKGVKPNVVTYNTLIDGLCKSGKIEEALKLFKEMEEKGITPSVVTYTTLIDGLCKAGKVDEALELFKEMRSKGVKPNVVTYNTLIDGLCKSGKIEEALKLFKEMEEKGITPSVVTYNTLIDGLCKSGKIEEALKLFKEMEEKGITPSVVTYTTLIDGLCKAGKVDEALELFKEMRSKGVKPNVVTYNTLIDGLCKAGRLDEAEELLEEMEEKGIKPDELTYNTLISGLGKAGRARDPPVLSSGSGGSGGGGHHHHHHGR
Assay: RPB-ELISA
Details: tags: N-terminal luciferase, C-terminal 6xHis; label: 5'-biotin; ssRNA
Description: RNA probes consisting of a designed 30-base sequence containing 18 bases of the target sequence and modified by biotinylation at the 5′ end (RNA_1, RNA_2, RNA_3, RNA_4, and RNA_5, SEQ ID NOS: 61 to 65) were synthesized (Grainer). To a streptavidin-coated plate (Thermo fisher), the 5′-end biotinylated RNA probes were added, reaction was allowed at room temperature for 30 minutes, and the plate was washed with a lysis buffer (20 mM Tris-HCl, pH 7.6, 150 mM NaCl, 5 mM MgCl₂, 0.5% NP-40, 1 mM DTT, 0.1% BSA). For background measurement, wells to which RNA was not added, but 100 μL of the lysis buffer, 1 μL of 100 mM DTT, and 1 μL of 40 unit/4 RNase inhibitor (Takara, 2313A) were added were also prepared. Then, 200 μL of a blocking buffer (20 mM Tris-HCl, pH 7.6, 150 mM NaCl, 5 mM MgCl₂, 0.5% NP-40, 1 mM DTT, 1% BSA) was added, and the plate surface was blocked at room temperature for 30 minutes. Then, 100 μL of E. coli lysate containing luciferase-fused PPR protein having a luminescence level of 1.5×10⁸ LU/μL was added to each well, and the binding reaction was allowed at room temperature for 30 minutes. The well was washed 5 times with 200 μL of a washing buffer (20 mM Tris-HCl, pH 7.6, 150 mM NaCl, 5 mM MgCl₂, 0.5% NP-40, 1 mM DTT). […] The background (luminescence signal value obtained with adding the PPR protein and without adding RNA) was subtracted from the luminescences of the samples to which a solution containing each RNA and PPR protein was added, and the obtained values were used as the binding powers between the PPR protein and RNA.
By using the V3.1 motif, PPR proteins for the same 23 kinds of target sequences were similarly prepared (SEQ ID NOS: 411 to 433 for the nucleotide sequences, and SEQ ID NOS: 434 to 456 for the amino acid sequences), and bindings of all the combinations were analyzed by using RPB-ELISA. The experimental method was the same as that used in Example 3.

Q: Which binding signal does the source give for GGUUAGAGAUACAGUGUG here?
A: 20.6 log2 luminescence
